The source of these data is a collection of fitness landscapes (doi:10.1016/j.celrep.2020.107928).

Whole data set: some 81,000 sequences, median “one-hybrid fitness for binding NBS DNA” near -0.1, cut for the highest 2% near 0.36. This is one part of a sample in which the highest values are shown more often than they occur.

Sequences and labels used below:
B1: Caulobacter ParB omega fusion; a variant is named by its letters at X, in order, B8GW30 (parent)
chain: MESVVVGEPGMSEGRRGLGRGLSALLGEVDAAPAQAPGEQLGGSREAPIEILQRNPDQPRRTFREEDLEDLSNSIREKGVLQPILVRPSPDTAGEYQIVAGERAWRAAQRAGLKTVPIMVRELDDLAVLEIGIIENVQRADLNVLEEALSYKVLMEKFERTQENIAQTIGKSXSHVANXMRLLXLPDEVQSYLVSGELTAXHARAIAAAADPVALAKQIIEGGLSVRETEALARKAPNLSAGKSKGGRPPRVKDTDTQALESDLSSVLGLDVSIDHRGSTGTLTITYATLEQLDDLCNRLTRGI

This assay covers variants of B1. The assay is described as follows: one-hybrid fitness for binding NBS DNA (the Noc-binding site; scaled: cognate 1, non-cognate 0); higher = stronger binding. Particulars: with NBS DNA site. Summed up:
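In E. coli USO, a HIS3 reporter with its site placed 19 bp from the promoter was used to select Caulobacter ParB variants randomised at four specificity codons. Growth lasted 48 hours at 37°C on histidine-free M9 containing 0.1 mM IPTG and 5 mM 3-AT. Fitness was taken as the log change in variant-to-wild-type read ratio from Illumina sequencing of pre- and post-selection plasmids, rescaled between the non-cognate and cognate sites.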
For the variant FLTY, the “one-hybrid fitness for binding NBS DNA” value is not above 0.2. The same measure for KTPC: not above 0.2; for PLQH: not above 0.2.

TATP: the “one-hybrid fitness for binding NBS DNA” value is not above 0.2. The same measure for MRTF: not above 0.2; for QQGD: not above 0.2.

QQQT: the “one-hybrid fitness for binding NBS DNA” value was found to be 0.449.

For QQYT, the “one-hybrid fitness for binding NBS DNA” value came out at 0.473. Regarding QQHC, the “one-hybrid fitness for binding NBS DNA” value was not above 0.2. On to QQQM, for which the “one-hybrid fitness for binding NBS DNA” value was not above 0.2. On to QQHT, for which the “one-hybrid fitness for binding NBS DNA” value was determined as 0.535. The same measure for QQGT: 0.475; for QQHM: not above 0.2; for QQGM: 0.202. For the variant QQQY, the “one-hybrid fitness for binding NBS DNA” value was determined as 0.247. For DQYT, the “one-hybrid fitness for binding NBS DNA” value was not above 0.2.

With SAFG, the “one-hybrid fitness for binding NBS DNA” value is not above 0.2. On to IKRQ, for which the “one-hybrid fitness for binding NBS DNA” value is not above 0.2. The result for STKR reads 0.254. The same measure for FDSL: not above 0.2. The same measure for VKGK: not above 0.2; for DTSI: not above 0.2. Take QQCT: the “one-hybrid fitness for binding NBS DNA” value stood at 0.528.

As for QQST, the “one-hybrid fitness for binding NBS DNA” value is 0.516. The same measure for QQCN: not above 0.2; for QQSP: not above 0.2; for QQSD: not above 0.2.

Consider QQCS, for which the “one-hybrid fitness for binding NBS DNA” value came to 0.356. The same measure for QYKE: 0.213.

As to QYKY, the “one-hybrid fitness for binding NBS DNA” value was 0.479. The same measure for QYLT: 0.383. The same measure for QYRY: 0.486; for QYGY: not above 0.2; for QYVY: not above 0.2. With QYDY, the “one-hybrid fitness for binding NBS DNA” value was not above 0.2.

With QYKL, the “one-hybrid fitness for binding NBS DNA” value was 0.246. The same measure for QYLD: not above 0.2. For QYFY, the “one-hybrid fitness for binding NBS DNA” value was not above 0.2. The result for QYLN reads not above 0.2. The result for QYKN reads 0.366. The result for VANF reads not above 0.2; that for NCLY, not above 0.2. For the variant QFRV, the “one-hybrid fitness for binding NBS DNA” value is not above 0.2.

On to SHNY, for which the “one-hybrid fitness for binding NBS DNA” value was not above 0.2.

As for QQPF, the “one-hybrid fitness for binding NBS DNA” value was not above 0.2. The same measure for TSAQ: not above 0.2; for HDDG: not above 0.2. The same measure for CDFR: not above 0.2; for SYFG: not above 0.2; for LSYG: not above 0.2.

As to QYLM, the “one-hybrid fitness for binding NBS DNA” value is not above 0.2.

Turning to QYWY, the “one-hybrid fitness for binding NBS DNA” value is not above 0.2. Take QYPM: the “one-hybrid fitness for binding NBS DNA” value was not above 0.2. The result for QYCT reads 0.419. Consider QYCY, for which the “one-hybrid fitness for binding NBS DNA” value was not above 0.2. The same measure for QYCG: not above 0.2. The same measure for QYWN: not above 0.2; for QYKM: 0.369; for QYKH: 0.569. The result for QYKG reads 0.294; that for QYWT, 0.378. As to QYKF, the “one-hybrid fitness for binding NBS DNA” value turned out to be 0.229. The result for LVLD reads not above 0.2; that for GKTG, not above 0.2; that for TVSI, not above 0.2. The result for MEAE reads not above 0.2; that for YPFW, not above 0.2; that for SPYH, not above 0.2.

In the case of HDPT, the “one-hybrid fitness for binding NBS DNA” value was not above 0.2. The result for NGHF reads not above 0.2; that for GEAN, not above 0.2; that for SSSE, not above 0.2.

In the case of QYHC, the “one-hybrid fitness for binding NBS DNA” value is not above 0.2.

Turning to QYSS, the “one-hybrid fitness for binding NBS DNA” value worked out at 0.357. The same measure for QYST: 0.413; for QYHT: 0.417; for QYRK: 0.36. The same measure for QYYK: not above 0.2; for QYKK: 0.398; for QYSH: not above 0.2. The result for QYHQ reads not above 0.2; that for QYPT, 0.255.

Turning to QYKT, the “one-hybrid fitness for binding NBS DNA” value is 0.722.

On to QYVT, for which the “one-hybrid fitness for binding NBS DNA” value amounted to 0.363. The same measure for VTAR: not above 0.2.

On to SYLG, for which the “one-hybrid fitness for binding NBS DNA” value is not above 0.2.

With HAQP, the “one-hybrid fitness for binding NBS DNA” value was not above 0.2. The result for GPML reads not above 0.2; that for SDVP, not above 0.2; that for IIPF, not above 0.2. The same measure for PDHK: not above 0.2; for MVPA: not above 0.2. The result for MAQR reads not above 0.2. As for QYFT, the “one-hybrid fitness for binding NBS DNA” value turned out to be 0.335. The same measure for QYYM: not above 0.2; for QYIT: 0.355. The same measure for QYYT: 0.352. The same measure for QYDM: not above 0.2. For the variant QYRT, the “one-hybrid fitness for binding NBS DNA” value worked out at 0.733. The result for QYKP reads 0.232; that for QYRM, 0.394; that for QYAS, 0.327.

In the case of QYAT, the “one-hybrid fitness for binding NBS DNA” value was 0.427. As to QYKD, the “one-hybrid fitness for binding NBS DNA” value amounted to 0.212. The result for QYKS reads 0.643; that for SPCH, not above 0.2. Take YMAS: the “one-hybrid fitness for binding NBS DNA” value is not above 0.2. With ELYR, the “one-hybrid fitness for binding NBS DNA” value was not above 0.2. The result for YQKG reads not above 0.2. The same measure for QERT: not above 0.2. Consider TNGI, for which the “one-hybrid fitness for binding NBS DNA” value was not above 0.2. For the variant RKFP, the “one-hybrid fitness for binding NBS DNA” value is not above 0.2. Consider RKFS, for which the “one-hybrid fitness for binding NBS DNA” value worked out at 0.435. Take RKFN: the “one-hybrid fitness for binding NBS DNA” value was not above 0.2. The same measure for RKAS: 0.597; for RKAP: not above 0.2. The same measure for RKAD: not above 0.2. The same measure for EDSG: not above 0.2. As for VTLK, the “one-hybrid fitness for binding NBS DNA” value was not above 0.2.

In the case of ISMT, the “one-hybrid fitness for binding NBS DNA” value was not above 0.2. The same measure for SRDR: not above 0.2; for QSRN: 0.374. The same measure for QSDN: not above 0.2; for QCRN: 0.482; for QSYN: not above 0.2.

On to QPRN, for which the “one-hybrid fitness for binding NBS DNA” value is not above 0.2. As for QCYN, the “one-hybrid fitness for binding NBS DNA” value was not above 0.2. For the variant KTCN, the “one-hybrid fitness for binding NBS DNA” value is not above 0.2. The same measure for LIAD: not above 0.2; for LNLA: not above 0.2. The same measure for QQRI: 0.383; for QQDI: not above 0.2. With QQYI, the “one-hybrid fitness for binding NBS DNA” value is not above 0.2. The result for QQKI reads 0.399. The same measure for QQVI: not above 0.2; for QQFI: not above 0.2; for ESLH: not above 0.2. As to QAYH, the “one-hybrid fitness for binding NBS DNA” value is not above 0.2. The same measure for QARN: 0.349; for QAIS: not above 0.2. On to QAYS, for which the “one-hybrid fitness for binding NBS DNA” value worked out at 0.305.

In the case of QARS, the “one-hybrid fitness for binding NBS DNA” value stood at 0.644. QARH: the “one-hybrid fitness for binding NBS DNA” value was 0.529. The same measure for TNFS: not above 0.2. The same measure for TAIV: not above 0.2; for LTFR: not above 0.2; for SLFT: not above 0.2. The result for ITST reads not above 0.2; that for SLTL, not above 0.2. In the case of QRNF, the “one-hybrid fitness for binding NBS DNA” value was determined as 0.327. The same measure for QPDS: not above 0.2; for QRNE: 0.276.

As for QRDS, the “one-hybrid fitness for binding NBS DNA” value was 0.468.

QRNS: the “one-hybrid fitness for binding NBS DNA” value turned out to be 0.716.
